Data: PubChem BioAssay AID1578 (Sanford-Burnham Center for Chemical Genomics, 2009)
In all, about 290,000 compounds went through this assay and about 3,000 (1%) were called active. Cut-off read from the data, not from the text of the source: active = inhibition mostly above about 36% (no sharp cut-off); inactive = mostly below about 34%. The entries come from a sample that favours actives as a whole.

Experiment: NOD1 signaling inhibitors, primary screen, cell-based, luminescence, uHTS (AID 1578);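 note: HEK-293T reporter cells stimulated with the NOD1 agonist gamma-tri-DAP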
Conditions: NOD1-driven NF-kB luciferase reporter cells, at 4 µM, hits give high values

Row | Structure (SMILES) | inhibition
1 | CCOc1cc(C2C(C(=O)OC)=CN(Cc3ccc(Cl)cc3)C=C2C(=O)OC)ccc1O | -1.2% (inactive)
2 | C/C(=N\NC(=O)C1CC1)c1ccc(C(C)(C)C)cc1 | -39.6% (inactive)
3 | Cc1ccc(NC(=O)CCc2nc3ccccc3s2)c(O)c1 | 43% (active)
4 | O=C(NCC(Cl)c1ccc2ccccc2c1)c1c(F)cccc1F (stereo not drawn) | 31.2% (active)
5 | CC(C)C(NS(=O)(=O)c1ccccc1)C(=O)OCc1cc([N+](=O)[O-])cc2c1OCOC2 (stereo not drawn) | -12.4% (inactive)
6 | COc1ccc(CCNc2oc(COc3ccccc3F)nc2C#N)cc1OC | 21.4% (inactive)
7 | CC(=O)Nc1cccc(NC(=O)CSc2nc3ccccc3o2)c1 | 43.3% (inactive)
8 | CCCCCCCCCCCC(=O)NC(C(=O)OCC)C(O)c1cccc([N+](=O)[O-])c1 (stereo not drawn) | 34.1% (inactive)
9 | Nc1ncnc(N(c2ccccc2)C2CCCCC2)c1[N+](=O)[O-] | 44.6% (inactive)
10 | Cc1ccc(C)c(C(=O)N(C)CC(=O)Nc2ccccc2C(F)(F)F)c1 | 35.4% (inactive)
11 | O=C(Nc1ccc(-c2n[nH]c(=S)o2)cc1)c1ccccc1Cl | -4.7% (inactive)
12 | Cc1nc2nc[nH]n2c(=O)c1CC(=O)O | 14.8% (inactive)
13 | Cc1nc2ccccn2c1C(=O)/C=C/c1cccc([N+](=O)[O-])c1 | 101% (active)
14 | O=C(Nc1cccc(NC(=O)c2cncc(Br)c2)c1)c1cncc(Br)c1 | -16.9% (inactive)
15 | FC(F)(F)c1cccc(Cn2cnc(NC(=S)NCCc3ccccc3)n2)c1 | -22.4% (inactive)
16 | CCOC(=O)CN1C(=O)S/C(=C\c2ccc3c(c2)OCO3)C1=O | 16.9% (inactive)
17 | Cc1cc(C)cc(NC(=O)CSc2nc(CSc3ccc(Cl)cc3)cc(=O)[nH]2)c1 | 8.6% (inactive)
18 | COc1cc2[nH]c(=O)n(CCC(=O)NCc3cccnc3)c(=O)c2cc1OC | -17.4% (inactive)
19 | COC(=O)C(Cc1ccccc1)NC(=O)c1cccc(S(=O)(=O)N(C)C)c1 (stereo not drawn) | -41.3% (inactive)
20 | CC(C)Cn1c(N)c(C(=O)COC(=O)Cc2cccs2)c(=O)n(C)c1=O | -8.8% (inactive)

Row | Structure (SMILES) | inhibition
21 | O=C(Nc1ccccn1)c1ccc(C(=O)Nc2ccccn2)cc1 | -5.1% (inactive)
22 | COc1ccc(C(=O)N/C(=C\c2cn(S(=O)(=O)N(C)C)c3ccccc23)C(=O)N2CCOCC2)cc1 | -6.8% (inactive)
23 | CCC(=O)Nc1nc2ccc3sc(C)nc3c2s1 | 17.2% (inactive)
24 | CCOCC(=O)Nc1c(C(=O)N2CCN(c3ncccn3)CC2)oc2ccccc12 | -37.9% (inactive)
25 | Cc1ccccc1C(=O)Nc1ccccc1 | -15.4% (inactive)
26 | O=C(Nc1nc2c(F)cccc2s1)c1ccc([N+](=O)[O-])o1 | 7.3% (inactive)
27 | COc1ccccc1NC(=S)NCCc1c[nH]c2ccccc12 | 86% (active)
28 | COc1cc(C(=O)Nc2ccc(Nc3ccccc3)cc2)cc(OC)c1OC | -1.1% (inactive)
29 | C/C(=N\NC(=O)c1cccc(Br)c1)c1cccc(NC(=O)c2ccc(C)o2)c1 | -55.5% (inactive)
30 | COc1cc(CNc2cccc3[nH]c(C(F)(F)F)nc23)cc(OC)c1 | 33% (active)
31 | COCCNC(=O)/C(C#N)=C/C=C/c1ccccc1[N+](=O)[O-] | 76.2% (active)
32 | Cc1cc(C(=O)N2CCCC(CCC(=O)N3CCN(c4ccccn4)CC3)C2)c(C)o1 (stereo not drawn) | -25.2% (inactive)
33 | C#CC(=O)N(c1cc(OC)ccc1OC)C(C(=O)NC1CCCC1)c1cccs1 (stereo not drawn) | -17.4% (inactive)
34 | O=C(Nc1cccc(S(=O)(=O)NC2=NCCC2)c1)C1CCC1 | -32.4% (inactive)
35 | Cc1ccc(S(=O)(=O)C(C#N)c2nc3ccccc3nc2N2CCCCC2)cc1 (stereo not drawn) | -4.7% (inactive)
36 | O=[N+]([O-])c1ccc(-c2ccc(/C=N/Nc3nc(N4CCCCC4)nc(N4CCCCC4)n3)o2)cc1 | 7.6% (inactive)
37 | CCc1nc(C(N)=O)c2[nH]c(=O)n(-c3ccccc3F)c2n1 | -17% (inactive)
38 | CS(=O)(=O)c1nc(-c2ccc(F)cc2)cc(C(F)(F)F)n1 | 103% (active)
39 | O=c1cc(NS(=O)(=O)c2ccccc2)nc(SCc2c(Cl)cccc2Cl)[nH]1 | 102% (active)
40 | Fc1ccccc1NC(=S)NNc1ncc(C(F)(F)F)cc1Cl | 12.4% (inactive)

Row | Structure (SMILES) | inhibition
41 | CCOC(=O)c1nnn2c1nc(N1CCOCC1)c1ccccc12 | 3.1% (inactive)
42 | O=C(Nc1ccc(-c2nc3ccccc3o2)cc1)c1cccnc1 | -1.6% (inactive)
43 | C=CCN(Cc1cc(OC)ccc1OC)S(=O)(=O)N(C)C | 3.4% (inactive)
44 | CN(C)/C(=N\S(=O)(=O)c1ccccc1)c1ccccc1 | -32.6% (inactive)
45 | O=C(O)CCCN1C(=O)/C(=C\c2ccco2)SC1=S | -3.5% (inactive)
46 | O=C(Nc1nnc(CSCc2ccc(F)cc2)s1)c1ccc([N+](=O)[O-])cc1 | 1.6% (inactive)
47 | CCOC(=O)c1c(C)[nH]c(C(=O)CN2C(=O)NC(C)(CC(C)C)C2=O)c1C (stereo not drawn) | -30.4% (inactive)
48 | Cc1nc(N)ncc1-c1ccc2c(c1)OCO2 | 2.9% (inactive)
49 | O=S(=O)(c1ccc(S(=O)(=O)N2CCC(O)CC2)cc1)N1CCCC1 | 29.3% (inactive)
50 | CC1CCCN(c2ccc3nc4ccccc4c(=O)n3n2)C1 (stereo not drawn) | 28.3% (inactive)
51 | C/C(=N\NC(=O)c1ccccc1O)c1ccc(Br)s1 | 8.3% (inactive)
52 | COC(=O)[C@@]1(Cc2ccc(F)cc2)[C@@H]2[C@@H](CC(=O)[C@H]2CC(=O)C(=O)N(C)C)CN1C(=O)c1ccccc1 | -29.5% (inactive)
53 | CCSC1=N/C(=C\c2ccccc2)C(=O)N1c1ccc(OC)cc1 | 30.2% (inactive)
54 | COc1ccc(/C=N\NC(=O)c2ccccc2F)cc1COc1ccc(F)cc1F | 31.2% (inactive)
55 | O=C(Nc1sc2c(c1C(=O)O)CCCC2)c1cccs1 | 43.6% (inactive)
56 | CC12C(=O)N(c3ccc(C(=O)N4CCOCC4)cc3)C(=O)C1C1c3ccccc3C2c2ccccc21 (stereo not drawn) | -20.5% (inactive)
57 | O=C1C2CC=CCC2C(=O)N1Cc1ccccc1Cl (stereo not drawn) | -2.8% (inactive)
58 | CCCCCn1ccc(=N)cc1 | 13.1% (inactive)
